The campaign covered roughly 30,000 compounds. About 240 (0.8%) were called active. The sample as a whole holds a higher share of actives than the screen did. Values without a mark were called inactive.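 How the source made its calls: active means at 10 µM dose, at least 30% inhibition, measured as corrected fluorescence normalized to stimulator and neutral control wells; inactive means the rest.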

The target in the test is Protein artemis (Homo sapiens) (UniProt Q96SD1). Description: blockers of Artemis DNA hairpin overhang cleavage – biochemical, fluorescence intensity, FAM/BHQ-1 hairpin substrate, primary screen (AID 686954). The conditions noted are these: recombinant Artemis, quenched FAM hairpin cleavage fluorescence; at 10 µM; hits give high values.
Chain of Protein artemis (Homo sapiens) (Q96SD1 whole entry, looked up): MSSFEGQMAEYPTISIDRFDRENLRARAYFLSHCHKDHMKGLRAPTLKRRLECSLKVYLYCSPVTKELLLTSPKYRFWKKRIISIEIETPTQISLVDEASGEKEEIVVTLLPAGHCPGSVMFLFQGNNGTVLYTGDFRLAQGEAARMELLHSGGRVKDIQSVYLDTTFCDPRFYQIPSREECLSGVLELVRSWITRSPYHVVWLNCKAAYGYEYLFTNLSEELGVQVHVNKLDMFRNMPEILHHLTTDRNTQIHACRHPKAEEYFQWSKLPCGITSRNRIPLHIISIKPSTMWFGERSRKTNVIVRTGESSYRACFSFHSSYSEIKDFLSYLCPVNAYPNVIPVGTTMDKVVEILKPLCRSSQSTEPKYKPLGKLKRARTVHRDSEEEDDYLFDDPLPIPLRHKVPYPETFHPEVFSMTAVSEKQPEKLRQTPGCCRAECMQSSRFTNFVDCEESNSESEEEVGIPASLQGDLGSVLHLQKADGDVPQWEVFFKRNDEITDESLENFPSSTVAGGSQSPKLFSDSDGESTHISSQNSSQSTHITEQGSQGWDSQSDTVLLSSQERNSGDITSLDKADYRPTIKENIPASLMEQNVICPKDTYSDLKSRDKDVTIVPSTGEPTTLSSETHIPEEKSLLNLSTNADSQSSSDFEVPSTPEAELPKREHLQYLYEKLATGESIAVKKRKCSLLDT
Broadly, the inhibition is the drop in the measured response relative to a control, in per cent. Regarding `Cc1ccsc1/C=C1\SC(N2CCOCC2)=NC1=O`, the inhibition is -5.58%.

Consider `O=C(N/N=C/c1ccc(O)c(O)c1)C1c2ccccc2Oc2ccccc21`, for which the inhibition is 30.2% (active).

`CCCCOC(=O)Nc1sc2nc(C)cc(C)c2c1-n1cccc1`: the inhibition was 6.76%.

For the compound `O=C(Nc1ccc2c(c1)CCC2)c1cccc(S(=O)(=O)N2CCN(c3ccc(F)cc3)CC2)c1`, the inhibition is 2.72%.

Regarding `CC(=O)c1ccc(Cc2ncc(C(F)(F)F)cc2Cl)s1`, the inhibition was -6.84%.

For the compound `COc1ccc(-c2noc(-c3ccc(C)cc3)n2)cc1`, the inhibition was 0.23%.

For the compound `CCCC(C)n1[nH]c(=O)c2c(C)cc(C)nc21` (stereo unspecified), the inhibition was 0.53%.

For `Cc1cc(C)n2nc(C(=O)NC(C)(C)C)nc2n1`, the inhibition is -8.47%.

Consider `Cc1nnc(SCc2nc3ccccc3nc2C)s1`, for which the inhibition was -10.2%.

In the case of `Cc1ccc(C2NC(=S)NC3=C2N2CCC3CC2)cc1` (stereo unspecified), the inhibition was -3.09%.

`COc1ccc(/C(O)=C2/C(=O)C(=O)N(c3nc(C)c(C)s3)C2c2ccco2)cc1` (stereo unspecified): the inhibition was 8.17%.

As for `CC(=O)N1Cc2ccccc2CC1C(=O)O` (stereo unspecified), the inhibition is -0.69%.

Turning to `CCOc1ccc(-c2c(C)n([O-])c3c([n+]2=O)CCCC3)cc1`, the inhibition is -6.29%.

For the compound `O=C(NN1C(=O)C2C3C=CC(C4CC34)C2C1=O)c1ccc(Cl)cc1` (stereo unspecified), the inhibition was -4.12%.

On to `CC(C)OC(=O)CN1C(=O)c2ccccc2C1=O`, for which the inhibition is -7.81%.

Take `Cc1ccc(OCC(=O)N/N=C/c2ccncc2)cc1`: the inhibition is -5.31%.

Regarding `CCN(CC)c1nc(-c2ccccc2)cc(C(F)(F)F)c1C#N`, the inhibition is -3.86%.

As to `O=c1c2ccccc2nc2n1C(CSc1ccc(Cl)cc1)CN2` (stereo unspecified), the inhibition is 3.79%.

With `CCOC(=O)c1cc(C#N)c(N2CCCCC2)nc1-c1ccccc1`, the inhibition was 1.24%.

Turning to `COc1ccc(-c2c(C(C)=O)c(C)nc3sc4c(=O)n(-c5ccc(C)cc5)nnc4c23)cc1`, the inhibition was 11.3%.

Turning to `COc1cccc(-c2cc(C(=O)N/N=C/c3ccc(OC)c(COC(C)=O)c3)c3ccccc3n2)c1`, the inhibition is 9.16%.

Consider `Cc1cccc(-n2cnc(C(=O)Nc3cccnc3)c2)n1`, for which the inhibition was 9.43%.

Turning to `COCc1cc(C)nc2sc(C(=O)NC3CCCCC3)c(N)c12`, the inhibition is -2.12%.

`CSc1nc(C)cc(SC(C(C)=O)C(=O)Nc2ccccc2)n1` (stereo unspecified): the inhibition is -3.91%.

Turning to `NC(=O)COc1ccc(/C=N/NC(=O)C2CCCN2S(=O)(=O)c2ccc(Cl)cc2)cc1` (stereo unspecified), the inhibition was 0.47%.

For `CC(=O)Cc1nsc(NC(=O)c2ccc(COc3ccc(C)cc3)o2)n1`, the inhibition is -5.26%.

Turning to `CCOc1ccc2nc(SC(CC)C(=O)Nc3cc(C)on3)sc2c1` (stereo unspecified), the inhibition is -0.74%.

Turning to `C[C@H](NC(=O)NCCc1ccccc1)C(=O)O`, the inhibition was -9.76%.

With `COc1cccc(/C=N\Nc2nncc(-c3ccccc3)n2)c1`, the inhibition was 2.99%.

For `O=C(O)C1CC=CCC1C(=O)Nc1ccccc1C(=O)N1CCN(c2ccccc2)CC1` (stereo unspecified), the inhibition was 11.9%.

For the compound `O=C(Oc1cccnc1)c1cc2ccccc2oc1=O`, the inhibition was 4.63%.

Turning to `Cc1nn(Cc2ccccc2Cl)c(C)c1NC(=O)Cn1nc([N+](=O)[O-])c(Cl)c1C`, the inhibition is 1.31%.

For `Cc1ccc(NC(=S)NC(=O)c2ccc(-c3ccccc3)cc2)c(C)c1`, the inhibition was 8.05%.

Turning to `CCOCC(=O)Nc1cc(OC)c(Cl)cc1OC`, the inhibition was -5.52%.

For the compound `Cc1c(NC(=O)c2cc(-c3ccc(Cl)s3)nc3ccccc23)c(=O)n(-c2ccccc2)n1C`, the inhibition is 11.2%.

Regarding `CC(=O)Oc1ccc(C)cc1N1C(=O)c2ccc(C(=O)O)cc2C1=O`, the inhibition was 0.06%.

For the compound `O=C(/C=C/c1cc2c(cc1Br)OCO2)NCc1ccc(Cl)cc1`, the inhibition was -4.49%.

Take `O=C(c1ccccc1Oc1ccccc1)N1CCN(c2ccc(F)cc2)CC1`: the inhibition was 10.1%.

`COc1ccccc1NS(=O)(=O)N(C)C`: the inhibition is 4.92%.

As for `CC1CCN(CC(=O)c2c[nH]c3ccccc23)CC1`, the inhibition is -3.18%.

`CCOc1c(Cl)cc(/C=N/O)cc1OC`: the inhibition was -3.96%.

In the case of `N=c1c2c3c(sc2nc2n1CCCCC2)CCCC3`, the inhibition was -6.19%.

`CCc1ccc(/C=N/NC(=O)c2ccc(OC3CCCC3)cc2)s1`: the inhibition is 14.9%.

As to `CCCn1c(C)cc(C(=O)COC(=O)c2c(C)nn(-c3ccccc3)c2C)c1C`, the inhibition was 10.5%.

Consider `CSC1=N/C(=C\C=C\c2cccs2)C(=O)S1`, for which the inhibition was 4.46%.

`Cc1ccc(NC(=S)NC2CCCC2)cc1`: the inhibition is 1.01%.

With `O=C(Nc1ccc(-n2ccnc2P(=O)(O)c2ccccc2)cc1)c1ccccc1Br`, the inhibition was 4.42%.

Regarding `COc1ccc(C(=O)Oc2cc(/C=N/NS(=O)(=O)c3ccc(C)cc3)ccc2OC)cc1`, the inhibition was 4.47%.

For the compound `CC(C)(O)C(=O)NN(C(=O)c1ccccc1)c1cccc(Br)c1`, the inhibition was -17.1%.

Take `COc1ccc(-c2n[nH]c(C)c2-c2ccc(OC)c(OC)c2)c(O)c1`: the inhibition is -3.87%.

Turning to `CCCc1nc2sc3c(c2c(=O)n1NC(=O)CCCl)CCCC3`, the inhibition is -7.23%.

In the case of `COc1ccc(CCN2C(=O)C3CC=C(C)CC3C2=O)cc1OC` (stereo unspecified), the inhibition was -6.71%.

As for `O=c1c2ccccc2c(-c2ccc(F)cc2)nn1-c1ccc(C(F)(F)F)cc1`, the inhibition is 5.92%.

For `C=CCn1c(N)cc(=O)nc1SCC(=O)Nc1cccc2ccccc12`, the inhibition was -2.38%.

`COc1ccc(CN2CCn3ncc(C(=O)Nc4ccc(Cl)cc4Cl)c3C2=O)cc1`: the inhibition was -5.33%.

`CCOC(=O)C1=C(CNC2CCCCC2)NC(=O)NC1c1cc(C)ccc1C` (stereo unspecified): the inhibition is -5.92%.

In the case of `CC(C)(C)NS(=O)(=O)CC12CCC(CC1=O)C2(C)C` (stereo unspecified), the inhibition is -3.02%.

Regarding `O=C(N/N=C\c1ccc(-c2ccc(Cl)c(Cl)c2)o1)C(=O)N1CCCC1`, the inhibition was 10.4%.

Consider `CCn1c(COc2ccccc2)nnc1SCC(=O)Nc1ccc2c(c1)OCCO2`, for which the inhibition was -7.11%.

Regarding `O=C(CN(Cc1ccccc1)C(=O)c1ccc2c(c1)OCCO2)NCc1ccc2c(c1)OCO2`, the inhibition is -2.04%.

`O=C(NCC1CCCO1)c1ccc2ccccc2n1` (stereo unspecified): the inhibition was 1.24%.

Consider `Cc1cc(C)c2c(-n3cccc3)c(NC(=O)OCc3ccccc3)sc2n1`, for which the inhibition is 0.14%.

Regarding `Cc1ccc(/C=N/NC(=O)c2sccc2OCc2ccc(F)cc2)cc1`, the inhibition is 22.2%.

Turning to `Cn1c(CO)cnc1SCc1ccccc1`, the inhibition is -0.47%.

On to `O=C(Nc1ccccc1Cl)O/N=C(/c1ccccc1)c1ccccn1`, for which the inhibition was 6.79%.

With `NC(=O)C1CCN(C(=O)c2ccc(C(F)(F)F)cc2)CC1`, the inhibition is -5.95%.

For the compound `Cc1ccc(-n2c(C)cc(/C=N/Nc3ccc([N+](=O)[O-])cn3)c2C)c(C)c1`, the inhibition is 14.4%.

As for `Cc1c(C(=O)NCc2ccccc2)cnn1-c1ccccc1`, the inhibition was 0.06%.

`CC(=O)NNc1cc(=O)c2c(=O)n(C)c(=O)n(C)c2[nH]1`: the inhibition is 1.01%.

Regarding `CCC(=O)NC(Nc1nc2ccc(C)cc2s1)(C(=O)OC)C(F)(F)F` (stereo unspecified), the inhibition is -8.44%.

In the case of `Cc1ccc(SCC(=O)Nc2ncc(C)s2)cc1`, the inhibition is 3.54%.

`CCC(=O)NNc1cc(=O)c2c(=O)n(C)c(=O)n(C)c2[nH]1`: the inhibition is 0.17%.

With `COCCn1c(C)cc(C(=O)CSc2ncnc3sc4c(c23)CCC4)c1C`, the inhibition was -1.83%.

For `COC(=O)CSC1=C(C#N)C(c2ccccc2OC)C(C(=O)OC)C(=O)N1` (stereo unspecified), the inhibition was -3.1%.

On to `CN1CCN(Cc2c(O)ccc3c2oc(=O)c2ccccc23)CC1`, for which the inhibition is -4.24%.

On to `Cc1cc2c(cc1C)N(C(=O)CN1C(=O)c3ccccc3C1=O)C(C)(C)c1ssc(=S)c1-2`, for which the inhibition was 2.13%.

With `O=C(Cn1c(-c2cscn2)nc2ccccc21)Nc1ccc(Cl)cc1`, the inhibition was 6.18%.

With `CCOC(=O)C1CCc2nc3ccccc3c(=O)n21` (stereo unspecified), the inhibition is -9.86%.

For `Cc1cc(=O)n2c3c(cccc13)CCC2`, the inhibition was -4.67%.

Consider `Cc1ccc2nc(SC(C)C(=O)NCc3ccco3)[nH]c2c1` (stereo unspecified), for which the inhibition was 4.88%.

With `COC(=O)C1=C(Nc2ccc(OC)cc2)C=C(C)C(C(=O)OC)C1c1ccc(C)cc1` (stereo unspecified), the inhibition was -2.07%.

Consider `Cc1cccc(C(=O)N2CCCN(C(=O)c3cccc(C)c3)CC2)c1`, for which the inhibition is 4.29%.

For the compound `COc1ccc(-c2nn(-c3ccccc3)cc2C(=O)Nc2nccs2)cc1OC`, the inhibition is 27.5%.

Turning to `Cc1ccc(Cn2c(C)nc3c(c2=O)c2nc4ccccc4nc2n3Cc2ccco2)cc1`, the inhibition is 40.3% (active).

Turning to `CCSc1nnc(NC(=O)Cc2ccccc2OC)s1`, the inhibition is 2.36%.

Turning to `CC1(C)CCCC2=C1CC1C(=O)N(c3ccccc3)C(=O)C1C2` (stereo unspecified), the inhibition was -1.84%.

Consider `Cc1cccc(N2CCN(C(c3ccc(N(C)C)cc3)c3nnnn3C(C)(C)C)CC2)c1C` (stereo unspecified), for which the inhibition is 4.46%.

For `CCOC(=O)c1nc(N)sc1C(=O)OCC`, the inhibition was -6.13%.

On to `Cc1cc(C)n(-c2nc(SCC(=O)N3CCCC3)c3c4c(sc3n2)CCCC4)n1`, for which the inhibition was 40.1% (active).

As for `CCOc1cccc(C(=O)Nc2cnn(Cc3ccccc3)c2)c1`, the inhibition was 0.76%.

As to `Cc1cccc(N2CCN(C(c3ccccc3)c3nnnn3CC3CCCO3)CC2)c1C` (stereo unspecified), the inhibition was 1.54%.

As to `COCCCNCC(=O)Nc1sc(C)c(C)c1C(=O)OC`, the inhibition was 8.99%.

For `COc1cccc(CNc2nc3nc4c(c(=O)n3[nH]2)CCC4)c1`, the inhibition was -6.09%.

For `O=c1c2ccccc2nc2n1C(CSCc1ccccc1)CS2` (stereo unspecified), the inhibition is 2.82%.

On to `Cc1ccc(Cn2c(NC(=O)c3ccco3)nc3ccccc32)cc1`, for which the inhibition was 0.73%.

For `CCCC1(C(=O)OCC)NC(c2ccc(N(C)C)cc2)C2C(=O)N(c3ccc4c(c3)OCCO4)C(=O)C21` (stereo unspecified), the inhibition is -2.24%.

Source of the values: PubChem BioAssay AID686954 (Sanford-Burnham Center for Chemical Genomics, 2013).
